Experimental data reported in PubChem BioAssay AID1851 (National Center for Advancing Translational Sciences (NCATS), 2009).
Out of some 16,000 compounds screened, about 5,800 (36%) were called active. About 23% were inconclusive and are not listed. Some of the results follow. More than one record can exist for a structure, and the calls need not agree. A number with no mark means an inactive call. Calls follow the shape of the dose curve; as a rule, active = well fitted curve in the direction sought with a large enough effect; inconclusive = small, poorly fitted or top-dose-only effect, or effect the other way; inactive = no such curve, though single readings can be large or run the other way.

Target: Cytochrome P450 2C19 (Homo sapiens) (UniProt P33261)
Sequence (P33261 whole entry, looked up): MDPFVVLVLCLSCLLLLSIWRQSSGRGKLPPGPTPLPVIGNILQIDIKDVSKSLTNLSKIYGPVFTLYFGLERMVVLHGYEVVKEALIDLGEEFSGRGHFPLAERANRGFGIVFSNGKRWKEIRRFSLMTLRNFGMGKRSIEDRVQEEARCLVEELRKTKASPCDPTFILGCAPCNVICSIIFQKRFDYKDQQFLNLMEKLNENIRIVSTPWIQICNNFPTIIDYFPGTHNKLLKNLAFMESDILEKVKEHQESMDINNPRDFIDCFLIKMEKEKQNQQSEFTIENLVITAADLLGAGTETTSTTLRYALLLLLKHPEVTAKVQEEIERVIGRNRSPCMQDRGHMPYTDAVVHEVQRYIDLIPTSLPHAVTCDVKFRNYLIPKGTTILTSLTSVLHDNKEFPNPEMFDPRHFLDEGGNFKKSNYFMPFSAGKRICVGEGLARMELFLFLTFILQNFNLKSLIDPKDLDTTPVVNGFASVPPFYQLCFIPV
Experiment: Cytochrome panel assay with activity outcomes
Details: recombinant CYP, pro-luciferin dealkylation, luminescence, p450-cyp2c19; series mostly up to 57.1 µM
% is scaled to controls: 0 for no effect and ±100 for the full control effect.

| Compound | AC50 | activity, negative = inhibition |
| --- | --- | --- |
| N#Cc1c(SCC(N)=O)nsc1SCc1ccccc1Cl | 1.12 µM (active) | – |
| CO/N=C\[C@@H](C)[C@H](OCc1ccccc1)C(C)C | – | 2.64% [at 11.4 µM] |
| CCc1sc(-c2c(C#N)c(N)nc3c2CCCCCC3)cc1[N+](=O)[O-] | 3.98 µM (active) | – |
| COc1ccc(Oc2c(C=O)c3ccccc3n2C)cc1 | 2.82 µM (active) | – |
| COc1ccc(NC(=O)c2cc(S(=O)(=O)N3CCS(=O)(=O)CC3)ccc2Cl)cc1 | inactive | – |
| FC(F)(F)c1nnc2c(Sc3ccc(Cl)cc3)nc3ccccc3n12 | inactive | – |
| O=C(Oc1ccccc1)N1CCC2(CC1)CCN(c1ccncc1)CC2 | inactive | – |
| NOCC(=O)O | inactive | – |
| CC(=O)N1CCC2(CCCN(Cc3nccs3)C2)CC1 | 5.01 µM (active) | – |
| Cc1ccccc1-c1ccc2ncnc(NC3CC3)c2c1 | 1.26 µM (active) | – |
| CC(C)=CCC1=C(OCC(=O)O)C(=O)c2ccccc2C1=O | 1.26 µM (active) | – |
| O/N=C/c1cc(Cl)ccc1OCc1cccc2ccccc12 | 1.58 µM (active) | – |
| Cc1ccc(S(=O)(=O)Nc2cc(=O)[nH]c3c2CCC3)cc1 | 0.631 µM (active) | – |
| Nc1nc(Cl)nc2c1ncn2[C@@H]1O[C@@H](CO)[C@@H](O)[C@H]1O | inactive | – |
| O=C1CCCC=C1[C@@H](O)C1CCCCC1 | – | 19.2% [at 11.4 µM] |
| O=[N+]([O-])c1ccc(/C=N/n2c(COc3ccccc3)n[nH]c2=S)cc1 | 11.2 µM (active) | – |
| CCOC(=O)N/N=C1/C[C@@H](O)[C@@H](O)[C@@H]2[C@@H]3C(=O)N(C(C)(C)C)C(=O)[C@H]3CC[C@@H]12 | – | -19.4% [at 11.4 µM] |
| Oc1c(Cl)cc(C(c2cc(Cl)c(O)c(Cl)c2)C(c2cc(Cl)c(O)c(Cl)c2)c2cc(Cl)c(O)c(Cl)c2)cc1Cl | 2.51 µM (active) | – |
| O=C(COc1cccc2ccccc12)NNC(=O)c1cccs1 | 10 µM (active) | – |
| CC(NC(=O)OCc1ccccc1)C(=O)NCC1CCCO1 (centres undefined) | inactive | – |
| Cc1cc(OC(=O)c2ccccc2Cl)cc(=O)n1C | inactive | – |
| Cc1cc(NC(=O)C2CCCCC2)nc2c1c(=O)oc1ccccc12 | 8.91 µM (active) | – |
| Cc1cc(C)n(-c2cc(N3CCN(C(=O)c4ccc(C(C)(C)C)cc4)CC3)ccc2[N+](=O)[O-])n1 | 2.82 µM (active) | – |
| CCOC(=O)c1nn(-c2ccccc2)c(-c2ccccc2)c1C(=O)c1ccccc1 | 10 µM (active) | – |

| Compound | AC50 | activity, negative = inhibition |
| --- | --- | --- |
| c1ccc2cc(-c3csnn3)ccc2c1 | 3.98 µM (active) | – |
| CC[C@]1(C)CC(=O)NC1=O | inactive | – |
| Cn1c2c(c(=O)n(C)c1=O)CN(CCN1CCNCC1)CN2 | inactive | – |
| Cc1cc(C2CCCCC2)n(O)c(=O)c1 | inactive | – |
| O=C(Nc1ccccc1)c1ccccc1CC[N+](=O)[O-] | 17.8 µM (active) | – |
| COC(=O)c1cccc(NC(=O)Nc2ccc(Cl)c(Cl)c2)c1 | 3.98 µM (active) | – |
| C[C@H]1/C=C\CC(=O)OC[C@H](C)C(=O)N2CCC[C@@H]2C(=O)OC1 | – | -9.53% [at 11.4 µM] |
| CCc1ccc(OCC(=O)OC2CCS(=O)(=O)C2)cc1 (centres undefined) | inactive | – |
| O=C(COC(=O)c1cccc(S(=O)(=O)N2CCOCC2)c1)Nc1nc(-c2ccccc2Cl)cs1 | 3.98 µM (active) | – |
| CC[C@H](CO)NCCN[C@@H](CC)CO | inactive | – |
| N#CCCn1c(=O)c(-c2ccc(F)cc2)nc2cnc(Oc3cccc(Cl)c3)nc21 | inactive | – |
| CNC(=O)NC(=S)NC(=O)c1ccc(OC)cc1 | 14.1 µM (active) | – |
| C=C1C(=O)O[C@@H]2[C@@H]1CC/C(C)=C\CC[C@@]1(C)O[C@H]21 | inactive | – |
| CCOC(=O)C1=C(C)NC(C)=C(C(=O)OCC)C1c1sccc1C | 1.78 µM (active) | – |
| CC(/C=N/n1c(-c2cccnc2)n[nH]c1=S)=C\c1ccccc1 | 2.82 µM (active) | – |
| c1ccc2c(N3CCOCC3)nc(-c3ccoc3)nc2c1 | inactive | – |
| COc1cc2c(cc1OC)C(C(=O)N1CCOCC1)C(c1cccs1)N(C)C2=O (centres undefined) | inactive | – |
| COc1cccc(-c2cncnc2NCc2ccc(OC)cc2OC)c1 | 1.26 µM (active) | – |
| O=C(O)[C@@H](O)[C@@H](O)[C@@H](O[C@H]1O[C@@H](CO)[C@@H](O)[C@@H](O)[C@@H]1O)[C@@H](O)CO | – | 12.8% [at 25.6 µM] |
| COc1ccc(CNc2ncncc2-c2cccc(C#N)c2)c(OC)c1 | 5.01 µM (active) | – |
| FC(F)(F)c1ccccc1-c1nccc(N2CCNCC2)n1 | inactive | – |
| CC(=O)O[C@]1(C(C)=O)CC[C@@H]2[C@@H]3C=C(Cl)C4=CC(=O)[C@H]5C[C@@H]5[C@]4(C)[C@H]3CC[C@]21C | inactive | – |
| CC1CCN(c2ccc(S(=O)(=O)Nc3cc(C(=O)O)cc(C(=O)O)c3)cc2[N+](=O)[O-])CC1 | 3.16 µM (active) | – |
| OCCNc1ncnc2nc[nH]c12 | – | 10.2% [at 11.4 µM] |

| Compound | AC50 | activity, negative = inhibition |
| --- | --- | --- |
| N#Cc1c(-c2ccccc2)cc(C2CC2)nc1SCC(=O)c1cccs1 | inactive | – |
| COC(=O)C1=C(NC(=O)c2cccc(OC)c2)CCS1 | 14.1 µM (active) | – |
| CC1=CC2=NC(=O)CC(C)(C(=O)N(CC(=O)NC(C)(C)C)Cc3cccs3)N2C=C1 (centres undefined) | inactive | – |
| CCCNc1c(F)c(F)c2c(C)c3ccccc3nc2c1F | 10 µM (active) | – |
| Fc1ccc2c(c1)C(c1ccncc1)=NNC(c1ccc(Cl)cc1)=N2 | 0.224 µM (active) | – |
| Oc1cccc2ccc(SSc3ccc4cccc(O)c4n3)nc12 | 3.16 µM (active) | – |
| CC12CS(=O)(=O)CC1SC(=S)N2c1ccccn1 (centres undefined) | inactive | – |
| CN1CCN(c2ncc3nc(-c4cccs4)c(=O)n(-c4ccccc4)c3n2)CC1 | inactive | – |
| COCCNC(=O)C1CC(c2cccc(OC)c2)=NO1 (centres undefined) | inactive | – |
| COCCn1c(=O)c(-c2ccc(F)cc2)nc2cnc(N(C)C)nc21 | inactive | – |
| COc1ccc(Cc2nnc(NC(=O)c3cccc([N+](=O)[O-])c3C)s2)cc1 | inactive | – |
| COc1ccc(-n2c(=O)c(-c3cccc(C#N)c3)nc3cnc(N4CCNCC4)nc32)cc1 | inactive | – |
| CCNc1ncc2nc(-c3cn(C)c4ccccc34)c(=O)n(Cc3ccc(F)cc3)c2n1 | inactive | – |
| CCCCC(=O)Nc1ccc(C)c(O)c1 | 15.8 µM (active) | – |
| Nc1nc2c(ncn2COC(CO)CO)c(=O)[nH]1 | inactive | – |
| CC(=O)N1c2ccc(S(=O)(=O)CCC(=O)O)cc2CC1C (centres undefined) | inactive | – |
| Cc1ccc(NC(=O)c2sccc2SCc2cccc(C(F)(F)F)c2)cc1 | 0.631 µM (active) | – |
| Brc1ccc(-c2nnc(-c3cccc(Br)c3)o2)cc1 | inactive | – |
| C=CCn1c(=O)c2c(nc(Br)n2Cc2ccccc2Cl)n(C)c1=O | 0.794 µM (active) | – |
| COc1ccc(C(=O)c2cnc3ccccc3c2-c2ccccc2)cc1 | 5.01 µM (active) | – |
| Cc1ccc(OCCCC(=O)NCc2ccco2)cc1 | 10 µM (active) | – |
| CC(=O)n1c(COS(C)(=O)=O)nc2ccccc21 | – | 6.98% [at 11.4 µM] |
| CCCCCCCCC(=O)NCc1cc(OC)c(O)cc1I | inactive | – |
| Cc1cc(N2CCOCC2)nc(SCc2ccc(Cl)cc2Cl)n1 | 2.24 µM (active) | – |

| Compound | AC50 | activity, negative = inhibition |
| --- | --- | --- |
| Cc1cc(C(C)(C)C)cc(CNC2CCCCC2)c1O | 0.02 µM (active) | – |
| CCOCCCNC(=O)C1CCN(S(=O)(=O)N2CC(C)CC(C)C2)CC1 (centres undefined) | inactive | – |
| Cc1cccc(C(=O)c2ccccc2C(=O)O)c1O | inactive | – |
| CSc1nc2ccccc2cc1/C=C(\C#N)c1cccc(C)c1 | 3.55 µM (active) | – |
| CC(=O)N1CCC2(CC1)CN(c1ccncc1)C2 | inactive | – |
| O=C(O)[C@@H](Cc1c[nH]c2ccccc12)C(=O)NO | – | 84.7% [at 11.4 µM] |
| Cc1c(NC(=O)Nc2c(Cl)cccc2Cl)c(=O)n(-c2ccccc2)n1C | – | 10.7% [at 11.4 µM] |
| O=C(NCCN1CCOCC1)c1csc2c1CCCCC2 | 28.2 µM (active) | – |
| COc1ccc2nc(SCC(=O)c3ccco3)[nH]c2c1 | 14.1 µM (active) | – |
| C[C@H](C(=O)O)c1cccc(Oc2ccccc2)c1 | inactive | – |
| OC1CC2CC[C@H](C1)N2CCCN1c2ccccc2Sc2ccc(Cl)cc21 (some centres undefined) | – | -19.5% [at 11.4 µM] |
| COc1ccc(CC(=O)Nc2cccc(/C(C)=N/NC(=O)c3cccc([N+](=O)[O-])c3)c2)cc1 | 14.1 µM (active) | – |
| Cc1ccc(C(=O)NCCNc2ccc(Cl)cc2[N+](=O)[O-])o1 | 7.94 µM (active) | – |
| CC(=O)Nc1ccnc(-c2cccnc2)n1 | inactive | – |
| O=C(Nc1ncc(Cc2cc(Cl)ccc2Cl)s1)c1ccc([N+](=O)[O-])cc1 | 2 µM (active) | – |
| O=c1[nH]c2cc(Cl)ccc2c(O)c1-c1ccc(Oc2ccccc2)cc1 | inactive | – |
| Cn1c(-c2sc(=S)n(-c3ccccc3)c2N)nc2ccccc21 | 1.41 µM (active) | – |
| NCCOB(c1ccccc1)c1ccccc1 | inactive | – |
| O=C(O)[C@H]([C@H]1NCCS1)N1Cc2ccccc2C1 | – | -31.8% [at 11.4 µM] |
| O=C(O)Cc1cc2ccccc2nc1C(=O)O | inactive | – |
| Cc1nc(Sc2ccccc2)c(C#N)cc1-c1ccccc1 | 0.631 µM (active) | – |
| C/C(=C\C1CCCCC1)C(NC(=O)c1ccc(C(F)(F)F)cc1)c1ccc(-c2ccccc2)cc1 (centres undefined) | inactive | – |
